The record followed here is PubChem BioAssay AID602393 (Broad Institute, 2012).

The campaign covered roughly 350,000 compounds. About 7,000 (2%) were called active. This is one part of a sample in which actives are shown more often than they occur. Values without a mark were called inactive. Cut-off read from the data, not from the text of the source: active = activation above about 40%; inconclusive = no clear call, values can overlap the other calls; inactive = below that.

The nature of the assay: Bmi1 luciferase reporter increase in mESCs, primary screen, esBAF inhibitor project, mouse ES cells, Bmi1 luciferase knock-in, single point (AID 602393).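 Note: 0% = median of the plate's neutral control wells and 100% = double that signal; a rise in the Bmi1 reporter signal indicates esBAF inhibition.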 Particulars: 24 h, at 12.5 µM, hits give high values, 100% = twice the neutral-well signal.
For the compound `COc1cccc(CNC(=O)[C@@H]2[C@@H](CO)[C@@H]3Cn4c(ccc(-c5cccnc5)c4=O)[C@@H]3N2C)c1`, the reporter increase was 0.488%.

For the compound `CCCOC(=O)c1[nH]c2c(c1C)C(=O)CC(c1cccs1)C2` (stereo unspecified), the reporter increase is -12.1%.

`Cc1ccc(O)c(NC(=O)c2cc(-c3ccco3)on2)c1`: the reporter increase is 69.9% (active).

As to `CCCC(=O)Nc1nc2ccc(NC(=O)c3c(F)c(F)c(OC)c(F)c3F)cc2s1`, the reporter increase is -33%.

On to `COc1ccc(C2=Nc3ccccc3NC(=O)C2N(C(=O)c2cc3ccccc3[nH]2)c2ccccc2)cc1` (stereo unspecified), for which the reporter increase was 47.8% (active).

Turning to `Cc1nc2cc(NCc3cccs3)ccc2n1C`, the reporter increase is 35%.

Take `Cn1nc(-c2ccccc2)c2cc([N+](=O)[O-])ccc21`: the reporter increase is -3.5%.

In the case of `COc1ccc(-c2csc(Nc3ccc(O)cc3)n2)cc1`, the reporter increase was 78.7% (active).

With `Cc1csc(NC(=O)C2CCN(S(=O)(=O)c3ccccc3)CC2)n1`, the reporter increase was -5.46%.

Consider `Cc1ccc(CNC(=O)CCNC(=O)Cn2ccc3ccccc3c2=O)cc1`, for which the reporter increase is -7.21%.

As to `Cc1ccc(-c2nnc(SC(C)C#N)n2N)cc1` (stereo unspecified), the reporter increase was 0.696%.

For the compound `O=C1N=C(N2CCOCC2)CS1`, the reporter increase was 0.767%.

For the compound `COc1ccc(NC(=O)Nc2ccc3c(c2)C(=O)N([C@@H](C)CO)C[C@@H](C)[C@@H](CN(C)C(=O)Nc2ccc(F)cc2)OCCCC[C@@H](C)O3)cc1`, the reporter increase was 4.33%.

Consider `C[C@H]1CN([C@@H](C)CO)C(=O)c2cccc(NS(=O)(=O)c3cccs3)c2O[C@H]1CN(C)C(=O)Nc1ccccc1`, for which the reporter increase was -1.97%.

In the case of `CCN(CC(=O)NCCc1ccccc1)S(=O)(=O)c1ccc(C)cc1`, the reporter increase is -2.78%.

Take `CCCC(=O)N1c2ccc(-c3csc(N)n3)cc2CC1C` (stereo unspecified): the reporter increase was 41.3% (active).

Take `Cc1noc(C)c1S(=O)(=O)Nc1ccc2c(c1)C(=O)N([C@@H](C)CO)C[C@@H](C)[C@@H](CN(C)Cc1ccccc1)OCCCC[C@H](C)O2`: the reporter increase was -1.71%.

Regarding `N#Cc1ccc(-c2ccc3c(c2)[C@H]2[C@H](CCN2Cc2ccc4c(c2)OCO4)[C@@H](CO)N3)cc1`, the reporter increase was -8.59%.

Take `CCN1[C@@H]2Cn3c(ccc(C4=CCCCC4)c3=O)[C@H]1[C@@H](C(=O)N1CCCCC1)[C@@H]2CO`: the reporter increase is -1.1%.

For `CCCNC(=O)Nc1ccc2c(c1)C(=O)N(C)C[C@H](OC)[C@H](C)CN(Cc1cccnc1)[C@@H](C)CO2`, the reporter increase was -1.39%.

In the case of `O=C(c1cc(COc2c(F)cccc2F)on1)N1CCSCC1`, the reporter increase was 53.1% (active).

As to `O=C(Nc1ccc(F)cc1)C(=O)c1cn(CC(=O)N2CCOCC2)c2ccccc12`, the reporter increase is 41% (active).

For the compound `O=C(Cc1ccc(Cl)cc1)c1ccccc1`, the reporter increase was 61.9% (active).

`Cc1ccnc(NC(=O)c2ccoc2C)c1`: the reporter increase was 25.4%.

Regarding `Nc1c(C(=O)Nc2ccc3c(c2)OCCO3)nnn1Cc1ccccc1`, the reporter increase was 62.1% (active).

For `COc1ccc(-c2cc(C(=O)NCCCN3CCOCC3)no2)cc1`, the reporter increase is -13.5%.

For the compound `Cc1cc(C)cc(NC(=O)NC2CCCCCCC2)c1`, the reporter increase was 15.2%.

On to `CN(C)c1ccc(CSc2ccccc2)cc1`, for which the reporter increase is 75.8% (active).

Turning to `C/C(=N\c1nc2ccccc2n1C)c1cc(Cl)ccc1O`, the reporter increase was -2.25%.

With `C[C@@H]1CCCCO[C@@H](CN(C)C(=O)Cc2ccccc2)[C@H](C)CN([C@@H](C)CO)C(=O)c2cc(NC(=O)Nc3ccc(F)cc3)ccc2O1`, the reporter increase was 1.88%.

On to `CS(=O)(=O)Nc1ccc2c(c1)[C@@H]1C[C@H](CC(=O)NCc3cc(F)ccc3F)O[C@@H](CO)[C@@H]1O2`, for which the reporter increase is 1.97%.

Turning to `CCc1ccc(C(=O)COC(=O)c2ccco2)cc1`, the reporter increase is 13.9%.

In the case of `CCCN1C[C@H](C)[C@@H](OC)CN(C)C(=O)c2ccc(NC(=O)C3CCOCC3)cc2OC[C@H]1C`, the reporter increase was -2.07%.

For `CC1CCN(C(=O)COC(=O)c2cc(S(=O)(=O)N3CCOCC3)ccc2Cl)CC1`, the reporter increase was -5.57%.

For `O=C(COC(=O)c1ccc(F)cc1)Nc1ccc2c(c1)OCO2`, the reporter increase was 1.17%.

As for `CC(C)C(=O)Nc1ccc2c(c1)oc1ccccc12`, the reporter increase was 60.1% (active).

`C[C@@H]1CN([C@H](C)CO)C(=O)c2ccccc2-c2ccccc2CO[C@H]1CN(C)C(=O)CCC(F)(F)F`: the reporter increase was -0.31%.

`CCOC(=O)CN1C(=O)C(=O)c2cc(C)ccc21`: the reporter increase is -5.46%.

Take `C[C@@H]1CCCCO[C@H](CN(C)Cc2ccc(Cl)c(Cl)c2)[C@H](C)CN([C@@H](C)CO)C(=O)c2cc(NC(=O)C3CCCCC3)ccc2O1`: the reporter increase is 1.62%.

Consider `CC(=O)N(C)C[C@@H]1Oc2ncc(-c3ccccc3F)cc2C(=O)N([C@H](C)CO)C[C@@H]1C`, for which the reporter increase was -1.47%.

With `COc1ccc(S(=O)(=O)N(C)C[C@H]2Oc3c(NS(=O)(=O)c4ccc(F)cc4)cccc3C(=O)N([C@H](C)CO)C[C@H]2C)cc1`, the reporter increase is 0.834%.

With `COc1ccc(OCc2cc(C(=O)NCC3(C)COC3)no2)c(Cl)c1`, the reporter increase was 42.9% (active).

For the compound `Cc1cc(C(=O)Nc2cccc3c2O[C@@H](CN(C)S(=O)(=O)c2ccc(F)cc2)[C@@H](C)CN([C@H](C)CO)C3=O)n(C)n1`, the reporter increase was 5.98%.

As for `C[C@H](CO)N1C[C@H](C)[C@H](CN(C)S(=O)(=O)c2ccccc2)Oc2cc(Br)ccc2S1(=O)=O`, the reporter increase is 3.8%.

For the compound `O=C(NCc1ccccc1Cl)C1CCCO1` (stereo unspecified), the reporter increase is -4.1%.

For `CC(C)NC(=O)Nc1ccc2c(c1)C(=O)N([C@@H](C)CO)C[C@H](C)[C@@H](CN(C)C(=O)Nc1ccc(F)cc1)OCCCC[C@H](C)O2`, the reporter increase was 11.9%.

As to `Cc1ccc(OCc2cc(C(=O)N(C)CCn3ccnc3C)no2)cc1C`, the reporter increase is 11.8%.

Consider `O=C(NCCN1CCCC1)[C@@H]1N[C@@H]2c3ccc(-c4ccccc4)c(=O)n3C[C@@H]2[C@H]1CO`, for which the reporter increase was -5.2%.

Consider `CNC[C@H]1Oc2ncc(-c3ccccc3C)cc2C(=O)N([C@@H](C)CO)C[C@@H]1C`, for which the reporter increase was -1.27%.

`CCc1ccccc1OCC(=O)Nc1nnc(C2CC2)s1`: the reporter increase is 1.33%.

On to `O=C(C[C@H]1CC[C@H](NC(=O)c2ccc3c(c2)OCO3)[C@H](CO)O1)NCc1ccc(Oc2ccccc2)cc1`, for which the reporter increase is -8.21%.
